This note sets out measurements from PubChem BioAssay (Tox21).

Experiment [1] deals with Luciferin 4-monooxygenase (Photinus pyralis) (UniProt P08659). Description: qHTS assay to identify small molecule inhibitors of firefly luciferase (AID 1224835). Also: nearly all actives have a fitted effect of over 25% in size. In a few lines: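 Biochemical qHTS: compounds run as interplate titrations against purified firefly enzyme, with D-luciferin and ATP each at its KM concentration. Light output recorded by CCD imaging.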
For orientation: In qHTS, concentration-response curves come from the screen itself.

A short description of experiment [2]: qHTS assay to identify small molecule agonists of the constitutive androstane receptor (CAR) signaling pathway - cell viability counter screen (AID 1224836). Also: nearly all actives have a fitted effect of over 45% in size. Also: potency is read from the fitted curve at half-maximal effect. In a few lines: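 Fluorescence from CellTiter-Fluor indicates live cells after 23 h exposure. The human hepatoma line expresses hCAR and a CYP2B6-2.2kb reporter. Incubation medium contains 0.75 uM PK11195 (final).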

Experiment [3] can be described thus: qHTS assay to identify small molecule antagonists of the constitutive androstane receptor (CAR) signaling pathway - cell viability counter screen (AID 1224837). Also: nearly all actives have a fitted effect of over 45% in size. Also: potency is read from the fitted curve at half-maximal effect. Put shortly:
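Multiplexed cytotoxicity read-out for the CAR antagonist screen: double-stable HepG2-CYP2B6-hCAR cells co-treated with 50 nM CITCO (final) and compound over 15 concentrations, incubated 23 hr, then assessed by CellTiter-Fluor fluorescence.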

Experiment [4] deals with Nuclear receptor subfamily 1 group I member 3 (Homo sapiens) (UniProt Q14994). As to the kind of experiment: qHTS assay to identify small molecule antagonists of the constitutive androstane receptor (CAR) signaling pathway (AID 1224838). Also: nearly all actives have a fitted effect of over 40% in size. Also: potency is read from the fitted curve at half-maximal effect. Put shortly:
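Compounds were titrated across 15 concentrations onto HepG2 cells double-stably expressing hCAR and a CYP2B6-2.2kb reporter, together with 50 nM CITCO (final). After 24 h at 37 C, luciferase activity was measured by luminescence.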

Experiment [5] shares this target. Description: qHTS assay to identify small molecule agonists of the constitutive androstane receptor (CAR) signaling pathway (AID 1224839).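 Also: HepG2 cells stably carrying human CAR and a CYP2B6 luciferase reporter; nearly all actives have a fitted effect of over 15% in size.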 In a few lines: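 Stable hCAR/CYP2B6-2.2kb HepG2 line in DMEM with 10% FBS; compounds (15 concentrations) and 0.75 uM PK11195 final, 24 h at 37 C/5% CO2, then ONE-Glo luminescence after 30 min.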
A short description of experiment [6]: qHTS assay to identify small molecule antagonists of the estrogen related receptor signaling pathway with the pleiotropic PPARgamma coactivator (PGC) from Tox21 10K library - cell viability counter screen (AID 1224840; active = well fitted cell-killing curve with a large enough effect in the repeat runs, not every such curve was filed as active; also: nearly all actives have a fitted effect of over 40% in size). In a few lines: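 Step one, plate 2,000 PGC/ERR cells per well; step two, incubate 6 h at 37 C/5% CO2; step three, pin-transfer compounds; step four, incubate 17.5 h; step five, add CellTiter-Fluor and read fluorescence after 30 min.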

The target in experiment [7] is Thyrotropin receptor (Homo sapiens) (UniProt P16473). Description: qHTS assay to identify small molecule agonists of the thyroid stimulating hormone receptor (TSHR) signaling pathway (AID 1224843; calls by dose curve; also: nearly all actives have a fitted effect of over 45% in size). Put shortly:
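Steps: seed 800 TSHR-HEK293 cells per well; add test compound and hold 30 min at ambient temperature; dispense cAMP-d2 then anti-cAMP cryptate; incubate 1 h at ambient; measure fluorescence intensity.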

Experiment [8] in a line: qHTS assay to identify small molecule agonists of the hypoxia (HIF-1) signaling pathway - cell viability counter screen (AID 1224844; calls by dose curve; also: nearly all actives have a fitted effect of over 50% in size; also: potency is read from the fitted curve at half-maximal effect). Put shortly:
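Tox21 10K compounds were added to HRE-bla ME-180 cells (0.5% dialyzed FBS) and incubated 17 hrs at 37C; ATP-based CellTiter-Glo luminescence then reported cell viability in the same wells.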

Experiment [9] is described as follows: qHTS assay to identify small molecule agonists of H2AX (AID 1224845; active = well fitted activation curve with a large enough effect in the signal ratio in the repeat runs, not every such curve was filed as active; the % refers to the signal ratio). In a few lines: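 Wild-type CHO-K1 cells, plated overnight, exposed 3hr at 37C to 15 concentrations (0.76% DMSO final). Lysed, then HTRF anti-pH2AX (S139) cryptate and anti-H2AX-d2 antibodies, 24 hr room temperature; 665/620 nm emission read.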
The nature of experiment [10]: qHTS assay to identify small molecule agonists of H2AX - cell viability counter screen (AID 1224847; calls by dose curve; also: top concentration of the series differs between compounds; nearly all actives have a fitted effect of over 30% in size). Put shortly:
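Viability of CHO-K1 (wild type) cells after 3 hr compound exposure was measured by CellTiter-Glo luminescence.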

Experiment [11] is described as follows: qHTS RealTime-Glo MT Cell Viability Assay in HepG2 cells - 24 hour (AID 1224867). Also: nearly all actives have a fitted effect of over 50% in size. Also: potency is read from the fitted curve at half-maximal effect. In a few lines:
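HepG2 cells were seeded at 600 cells/well together with NanoLuc luciferase and a cell-permeant prosubstrate, preincubated 5 h at 37 C/5% CO2, then pin-dosed with compounds in DMSO. Nonlytic luminescence from viable cells was read at each time point.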

Experiment [12] is described as follows: qHTS RealTime-Glo MT Cell Viability Assay in HEK293 cells - 32 hour (AID 1224868). Also: nearly all actives have a fitted effect of over 50% in size. Also: potency is read from the fitted curve at half-maximal effect. In a few lines: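 HEK293 cells were seeded at 600 cells/well together with NanoLuc luciferase and cell-permeant prosubstrate, preincubated 5 h at 37 C/5% CO2, then given compound in DMSO by pintool. Luminescence from viable-cell prosubstrate reduction was read repeatedly over 40 h.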

The nature of experiment [13]: A CellTox Green Cytotoxicity Assay to monitor cytotoxicity in HEK293 cells - 0 hour (AID 1224869). Also: nearly all actives have a fitted effect of over 50% in size. Put shortly:
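Cytotoxicity was tracked continuously in HEK293 cells by a DNA-binding dye excluded from viable cells. Compounds were transferred in DMSO 5 h after seeding; fluorescence was recorded at intervals up to 40 h.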

The nature of experiment [14]: qHTS assay to identify small molecule agonists of the estrogen related receptor signaling pathway with the pleiotropic PPARgamma coactivator (PGC) from Tox21 10K library (AID 1224842). Also: nearly all actives have a fitted effect of over 15% in size. In a few lines: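 PGC/ERR reporter cell line, 2,000 cells per well, incubated 6 h at 37 C before 23 nL compound in DMSO was added. After 18 h at 37 C, One-Glo luminescence read following 30 min at room temperature.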

A short description of experiment [15]: qHTS assay to identify small molecule agonists of the hypoxia (HIF-1) signaling pathway (AID 1224846; active = well fitted activation curve with a large enough effect in the signal ratio in the repeat runs, not every such curve was filed as active; the % refers to the signal ratio). Put shortly:
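Steps: seed ME-180 HRE-bla cells (2,000/well, 0.5% dialyzed FBS); incubate 5 hrs at 37C; pin-transfer compounds or DMSO; incubate 17 hrs; add LiveBLAzer B/G substrate CCF4-AM; measure reporter activation by FRET.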

Experiment [16] is described as follows: qHTS assay to identify small molecule antagonists of the estrogen related receptor (ERR) signaling pathway from Tox21 library (AID 1224848). Also: nearly all actives have a fitted effect of over 50% in size. Also: potency is read from the fitted curve at half-maximal effect. In a few lines:
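Luminescent reporter read-out (ONE-Glo) from NTP's ERR cell line after 18 h treatment at 37 C with DMSO-dissolved Tox21 compounds; cells pre-plated 6 h beforehand at 2,000 per well.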

The nature of experiment [17]: qHTS assay to identify small molecule agonists of the estrogen related receptor (ERR) signaling pathway from Tox21 library (AID 1224849; calls by dose curve; also: nearly all actives have a fitted effect of over 15% in size). The note with it: ERR reporter cell line, ONE-Glo luciferase, 18 h; at 92.4 µM (top of the series) unless noted. Put shortly: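 Agonist signal is luciferase luminescence from an ERR reporter cell line treated 18 h at 37 C with DMSO-dissolved compounds, read 30 min after ONE-Glo addition at room temperature.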

The nature of experiment [18]: qHTS assay to identify small molecule antagonists of the estrogen related receptor signaling pathway with the pleiotropic PPARgamma coactivator (PGC) from Tox21 10K library (AID 1224841; call rule not given here). Put shortly: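 Antagonism in this quantitative HTS is taken from loss of luciferase signal in PGC/ERR cells. Cells (2,000/well) are treated with compounds in DMSO after a 6 h settling period and read by One-Glo luminescence after 18 h.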

A short description of experiment [19]: qHTS assay to identify small molecule antagonists of the estrogen related receptor (ERR) signaling pathway from Tox21 library - cell viability counter screen (AID 1224834). Also: nearly all actives have a fitted effect of over 30% in size. In a few lines:
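Cytotoxicity of test substances is gauged in the same ERR cells used for the antagonist screen, after 17.5 h of compound treatment at 37 C, by CellTiter-Fluor fluorescence measured after 30 min.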

Values without a mark were called inactive. Results filed as inconclusive are left out. The source made the active and inactive calls. Unless noted, calls follow the shape of the dose curve; as a rule, active = well fitted curve in the direction sought with a large enough effect in the repeat runs; inconclusive = weak or mixed curves; inactive = no such curve, though single readings can be large; an effect the other way counts as inactive or inconclusive.
% is scaled to controls: 0 for no effect and ±100 for the full control effect.

Sequence of Luciferin 4-monooxygenase (Photinus pyralis) (P08659 whole entry, looked up): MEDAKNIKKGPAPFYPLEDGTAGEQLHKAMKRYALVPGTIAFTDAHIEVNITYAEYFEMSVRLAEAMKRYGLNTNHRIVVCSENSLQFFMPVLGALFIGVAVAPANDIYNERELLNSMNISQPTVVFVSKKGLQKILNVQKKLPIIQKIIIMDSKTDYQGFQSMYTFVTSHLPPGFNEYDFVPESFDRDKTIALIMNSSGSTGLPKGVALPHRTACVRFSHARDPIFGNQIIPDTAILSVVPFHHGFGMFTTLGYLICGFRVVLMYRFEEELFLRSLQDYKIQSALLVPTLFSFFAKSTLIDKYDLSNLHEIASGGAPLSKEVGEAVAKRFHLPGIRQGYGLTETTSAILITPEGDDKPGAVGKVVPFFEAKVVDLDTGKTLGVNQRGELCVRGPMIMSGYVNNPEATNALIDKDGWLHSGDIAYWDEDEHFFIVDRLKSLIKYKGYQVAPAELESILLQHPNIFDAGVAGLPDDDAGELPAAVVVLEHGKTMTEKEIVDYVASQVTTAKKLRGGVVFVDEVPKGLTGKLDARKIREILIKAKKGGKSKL
Sequence of Nuclear receptor subfamily 1 group I member 3 (Homo sapiens) (Q14994 whole entry, looked up): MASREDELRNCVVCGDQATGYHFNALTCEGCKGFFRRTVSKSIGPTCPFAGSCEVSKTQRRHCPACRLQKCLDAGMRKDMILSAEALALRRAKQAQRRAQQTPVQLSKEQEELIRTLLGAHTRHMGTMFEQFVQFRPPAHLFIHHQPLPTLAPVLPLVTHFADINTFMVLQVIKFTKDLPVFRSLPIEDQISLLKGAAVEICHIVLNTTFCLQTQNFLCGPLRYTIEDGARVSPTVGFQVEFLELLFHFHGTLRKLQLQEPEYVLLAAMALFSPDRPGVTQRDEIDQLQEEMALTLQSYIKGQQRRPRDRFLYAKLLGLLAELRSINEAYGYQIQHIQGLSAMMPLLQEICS
Sequence of Thyrotropin receptor (Homo sapiens) (P16473 whole entry, looked up): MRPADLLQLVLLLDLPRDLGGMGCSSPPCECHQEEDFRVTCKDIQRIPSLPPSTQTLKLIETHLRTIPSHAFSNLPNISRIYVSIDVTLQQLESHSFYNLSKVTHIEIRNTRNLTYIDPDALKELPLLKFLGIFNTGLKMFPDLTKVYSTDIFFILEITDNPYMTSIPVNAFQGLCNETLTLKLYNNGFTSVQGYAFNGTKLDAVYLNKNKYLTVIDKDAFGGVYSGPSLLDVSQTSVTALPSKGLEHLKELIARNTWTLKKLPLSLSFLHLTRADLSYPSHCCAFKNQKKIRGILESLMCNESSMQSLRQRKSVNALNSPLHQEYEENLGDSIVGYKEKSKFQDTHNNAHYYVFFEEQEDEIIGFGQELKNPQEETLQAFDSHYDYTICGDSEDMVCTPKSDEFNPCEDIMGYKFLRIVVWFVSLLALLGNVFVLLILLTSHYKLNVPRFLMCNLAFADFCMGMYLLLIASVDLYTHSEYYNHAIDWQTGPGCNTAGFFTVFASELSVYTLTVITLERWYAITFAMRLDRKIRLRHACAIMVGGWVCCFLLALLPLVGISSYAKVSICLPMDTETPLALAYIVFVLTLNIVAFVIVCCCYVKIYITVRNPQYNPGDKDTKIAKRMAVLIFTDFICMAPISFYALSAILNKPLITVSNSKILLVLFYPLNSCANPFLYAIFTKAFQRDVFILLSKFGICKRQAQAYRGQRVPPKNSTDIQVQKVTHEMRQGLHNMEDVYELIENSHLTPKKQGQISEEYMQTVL

For `O=C(O)C(Cc1cc(I)c(O)c(I)c1)c1ccccc1` (stereo not given), the Potency result in [1], in [2], in [3], in experiment [4], in [5] and in experiment [6] was “inactive” in each case. For the same molecule, the Potency result in [7], in experiment [8], in experiment [9], in [10], in experiment [11] and in experiment [12] was “inactive” throughout. In addition, in experiment [13], the Potency result is “inactive”.
Take `Cc1occc1C(=O)Nc1ccc(C(=O)N2CCC(F)(F)/C(=C\C(=O)N3CCC(N4CCCCC4)CC3)c3ccccc32)cc1`: the Potency result in experiment [1], in [2], in experiment [3], in experiment [4], in experiment [5] and in [14] was “inactive” in each case. The Potency entry in experiment [7], in [8], in [9], in experiment [10], in experiment [16] and in [11] was “inactive” in each case. The Potency entry in [13] was “inactive”. The molecule was classed as inactive in [15]. In addition, in [17], the activity change, positive = activation is -12.3% [at 42.5 µM]. The Potency in [12] is 10.8 µM (active).
For the molecule `CCCOC(=O)c1ccc(N)cc1`, the Potency entry in experiment [1], in [2], in experiment [3], in experiment [4], in [6] and in [18] was “inactive” in each case. Also, the Potency entry in experiment [14], in [7], in experiment [8], in experiment [9], in experiment [10] and in [11] was “inactive” each time. For the same molecule, the Potency entry in [12] and in [13] was “inactive” in each case.
Consider `COC(=O)[C@@H]1CC2=CC(=O)CC[C@]2(C)[C@@]23O[C@@H]2C[C@@]2(C)[C@@H](CC[C@@]24CCC(=O)O4)[C@H]13`, for which the Potency entry in [1], in experiment [2], in experiment [3], in [4], in experiment [5] and in [6] was “inactive” throughout. Further, the Potency entry in experiment [7], in [8], in experiment [9], in experiment [11], in experiment [12] and in experiment [13] was “inactive” throughout. Besides, in [15], the call was inactive.
`CN(C(=O)C(Cl)Cl)c1ccc(OC(=O)c2ccco2)cc1`: the Potency result in experiment [19], in experiment [2], in experiment [3], in experiment [4], in experiment [5] and in experiment [6] was “inactive” in each case. Besides, the Potency result in experiment [7], in [8], in experiment [9], in experiment [10], in experiment [11] and in experiment [12] was “inactive” each time. Besides, in experiment [13], the Potency result is “inactive”.
For the molecule `CC(Cl)C(Cl)Cl` (stereo not given), the Potency result in [19], in experiment [2], in experiment [3], in experiment [6], in experiment [7] and in experiment [9] was “inactive” each time. For the same molecule, the Potency result in experiment [10], in experiment [11] and in experiment [12] was “inactive” throughout. Also, the molecule was called inactive in [15].
Turning to `O=C(N[C@@H](c1ccccc1)[C@@H]1CCCCN1)c1cccc(C(F)(F)F)c1Cl`, the Potency result in [1], in experiment [5], in experiment [14], in experiment [7], in experiment [8] and in [13] was “inactive” throughout. For the same molecule, the Potency in [2] is 61.1 µM (active); in experiment [3], 61.1 µM (active); in experiment [4] it was 48.6 µM (active); in experiment [16], 30.6 µM (active); in experiment [11], 43.6 µM (active); in [12], 24.5 µM (active). For the same molecule, the result in experiment [15] was inactive. Further, the activity change, positive = activation in [17] was -38.1%.
For `CCOC(=N)CC(=O)OCC`, the Potency result in experiment [1], in experiment [2], in experiment [3], in [4], in experiment [5] and in experiment [6] was “inactive” throughout. Besides, the Potency entry in experiment [7], in experiment [9], in [11], in [12] and in experiment [13] was “inactive” each time. The Potency in experiment [8] was 19.5 µM (active).
As for `CCc1cccc(N(C)C(N)=Nc2cccc3ccccc23)c1`, the Potency entry in experiment [19], in [2], in experiment [3], in [5], in [6] and in [7] was “inactive” throughout. Moreover, the Potency entry in experiment [8], in experiment [9] and in experiment [11] was “inactive” each time. Moreover, in experiment [15], the outcome was inactive.
